Test results taken from publication PMC5515408, “Sequence-specific DNA binding by MYC/MAX to low-affinity non-E-box motifs”.
In all, about 5,000 sequences were measured (“log2 normalized fluorescence”: median about 0.089, highest 2% from about 0.81 on). For the sample, the highest values were picked, then their nearest neighbours and some sequences at random.

Target: MYC (p64);MAX (p21), in MYC:MAX (human;human, UniProt P01106-1;P61244-2 1-439;1-151, |)
Test: protein-binding microarray (anti-MAX antibody); PBM: 15 mM Tris-HCl pH 7.5, 100 mM KCl, 0.075% NP40, 7.5 mM beta-mercaptoethanol, 375 ng/ul BSA, 8 ng/ul poly(dA-dT):(dA-dT), 550 ng complex, 60 min, room tempe; high values mean tight binding
Details: protein: recombinant;recombinant; tags: 6xHis;6xHis; copies: 1;1; label: 3' end of printed strand (linker) attached to glass slide; dsDNA, one strand shown
In short: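 A custom Agilent glass array held ~5000 unique 12-nt sequences in triplicate spots, made double-stranded by primer extension. His-tagged human MYC:MAX or MAX:MAX dimers (550 ng, produced in E. coli) were applied for 60 min at room temperature in Tris-KCl buffer, pH 7.5, with NP40, BSA and poly(dA-dT) competitor. Anti-MAX and secondary antibodies detected bound protein, with scanning at 543 nm, and binding is given as log2 normalized fluorescence.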

MYC (p64);MAX (p21), in MYC:MAX, sequence (P01106 16-454, chain 1 of 2): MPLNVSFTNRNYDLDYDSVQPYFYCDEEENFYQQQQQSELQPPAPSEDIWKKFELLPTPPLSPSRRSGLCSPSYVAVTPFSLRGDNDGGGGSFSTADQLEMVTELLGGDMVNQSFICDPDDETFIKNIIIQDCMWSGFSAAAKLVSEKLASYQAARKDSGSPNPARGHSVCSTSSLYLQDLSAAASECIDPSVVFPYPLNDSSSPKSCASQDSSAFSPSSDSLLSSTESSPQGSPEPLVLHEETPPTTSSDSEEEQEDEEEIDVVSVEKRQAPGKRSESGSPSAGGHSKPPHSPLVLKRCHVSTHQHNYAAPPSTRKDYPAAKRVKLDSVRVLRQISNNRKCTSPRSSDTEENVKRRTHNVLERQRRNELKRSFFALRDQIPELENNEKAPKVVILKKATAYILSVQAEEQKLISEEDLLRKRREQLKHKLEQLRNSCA
MYC (p64);MAX (p21), in MYC:MAX, sequence (P61244 other isoform, or with tags, fused parts or gaps |, chain 2 of 2): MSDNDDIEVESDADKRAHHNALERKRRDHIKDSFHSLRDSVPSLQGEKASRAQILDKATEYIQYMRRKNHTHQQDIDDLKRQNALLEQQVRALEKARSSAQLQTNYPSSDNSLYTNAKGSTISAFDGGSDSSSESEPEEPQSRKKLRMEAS

Sequence	binding signal
CCGGCTGAATCAGAGTATTAATAGCTAAGATTACTATATCGACG	0.0753 log2 normalized fluorescence
CCGGCTGATGATGCGTATTAATAGCTAAGATTACTATATCGACG	0.112 log2 normalized fluorescence
CCGGCCGACACATGGTTTTAATAGCTAAGATTACTATATCGACG	0.635 log2 normalized fluorescence
CCGGCTGCCACGTCGTATTAATAGCTAAGATTACTATATCGACG	0.37 log2 normalized fluorescence
CCGGCTGACACGTGTTGTTAATAGCTAAGATTACTATATCGACG	0.83 log2 normalized fluorescence
CCGGCTGAGCACACGTATTAATAGCTAAGATTACTATATCGACG	0.338 log2 normalized fluorescence
CCGGCTGACACGTGATTTTAATAGCTAAGATTACTATATCGACG	0.626 log2 normalized fluorescence
CCGGCTGAACCTCAGTATTAATAGCTAAGATTACTATATCGACG	0.265 log2 normalized fluorescence
CCGGCTGAGGCCCCGTATTAATAGCTAAGATTACTATATCGACG	0.00137 log2 normalized fluorescence
CCGGCTGATCGGCGGTATTAATAGCTAAGATTACTATATCGACG	0.0519 log2 normalized fluorescence
CCGGCAGACAAGTGCTATTAATAGCTAAGATTACTATATCGACG	0.353 log2 normalized fluorescence
CCGGCTGACACGTGGAGTTAATAGCTAAGATTACTATATCGACG	0.923 log2 normalized fluorescence
CCGGCTGACACGATATATTAATAGCTAAGATTACTATATCGACG	0.408 log2 normalized fluorescence
CCGGCTGACGAGATGTATTAATAGCTAAGATTACTATATCGACG	0.0764 log2 normalized fluorescence
CCGGCTGATTTAATGTATTAATAGCTAAGATTACTATATCGACG	0.0643 log2 normalized fluorescence
CCGGCTTACACGTGGAATTAATAGCTAAGATTACTATATCGACG	0.667 log2 normalized fluorescence
CCGGCTGAGCCAATGTATTAATAGCTAAGATTACTATATCGACG	0.00395 log2 normalized fluorescence
CCGGCCGACAGCCGGTTTTAATAGCTAAGATTACTATATCGACG	-0.0407 log2 normalized fluorescence
CCGGCTGAACACGTGTATTAATAGCTAAGATTACTATATCGACG	0.823 log2 normalized fluorescence

Sequence	binding signal
CCGGCTGACGTGTGGTATTAATAGCTAAGATTACTATATCGACG	0.252 log2 normalized fluorescence
CCGGCCATCACGTGGTATTAATAGCTAAGATTACTATATCGACG	0.764 log2 normalized fluorescence
CCGGCTGACACGTGTTTTTAATAGCTAAGATTACTATATCGACG	0.847 log2 normalized fluorescence
CCGGCAGGCACGTGGTATTAATAGCTAAGATTACTATATCGACG	0.815 log2 normalized fluorescence
CCGGCCGACACGTGCTTTTAATAGCTAAGATTACTATATCGACG	0.852 log2 normalized fluorescence
CCGGCAGCCACGTGGTATTAATAGCTAAGATTACTATATCGACG	0.908 log2 normalized fluorescence
CCGGCTGGTACGTGGTCTTAATAGCTAAGATTACTATATCGACG	0.364 log2 normalized fluorescence
CCGGCTGACCGCGGGTATTAATAGCTAAGATTACTATATCGACG	0.33 log2 normalized fluorescence
CCGGCTGAGAGTACGTATTAATAGCTAAGATTACTATATCGACG	0.142 log2 normalized fluorescence
CCGGCTGAGTCCGCGTATTAATAGCTAAGATTACTATATCGACG	0.0725 log2 normalized fluorescence
CCGGCTGACACGTGCCATTAATAGCTAAGATTACTATATCGACG	1 log2 normalized fluorescence
CCGGCTGACGCGTGATATTAATAGCTAAGATTACTATATCGACG	0.675 log2 normalized fluorescence
CCGGCTGCGACGTGGTATTAATAGCTAAGATTACTATATCGACG	0.41 log2 normalized fluorescence
CCGGCTGATCATTTGTATTAATAGCTAAGATTACTATATCGACG	0.247 log2 normalized fluorescence
CCGGCCGCCACGTGGTCTTAATAGCTAAGATTACTATATCGACG	0.884 log2 normalized fluorescence
CCGGCGGACACGTGGTATTAATAGCTAAGATTACTATATCGACG	0.99 log2 normalized fluorescence
CCGGCTGAGCATGCGTATTAATAGCTAAGATTACTATATCGACG	0.461 log2 normalized fluorescence
CCGGCTGATATAATGTATTAATAGCTAAGATTACTATATCGACG	0.0653 log2 normalized fluorescence
CCGGCTGATGTAATGTATTAATAGCTAAGATTACTATATCGACG	0.000857 log2 normalized fluorescence

Sequence	binding signal
CCGGCTGACGCACTGTATTAATAGCTAAGATTACTATATCGACG	0.457 log2 normalized fluorescence
CCGGCCGACACGTGTTATTAATAGCTAAGATTACTATATCGACG	0.999 log2 normalized fluorescence
CCGGCTGATGGGTTGTATTAATAGCTAAGATTACTATATCGACG	0.152 log2 normalized fluorescence
CCGGCTGAAAAGGGGTATTAATAGCTAAGATTACTATATCGACG	0.161 log2 normalized fluorescence
CCGGCTGAATGTTGGTATTAATAGCTAAGATTACTATATCGACG	0.176 log2 normalized fluorescence
CCGGCTGAAACCGCGTATTAATAGCTAAGATTACTATATCGACG	0.25 log2 normalized fluorescence
CCGGCTCACACGTGGTATTAATAGCTAAGATTACTATATCGACG	0.998 log2 normalized fluorescence
CCGGCTGAGTTTCCGTATTAATAGCTAAGATTACTATATCGACG	-0.0243 log2 normalized fluorescence
CCGGCTGACCTTGAGTATTAATAGCTAAGATTACTATATCGACG	0.204 log2 normalized fluorescence
CCGGCTGACACGTGTTCTTAATAGCTAAGATTACTATATCGACG	0.738 log2 normalized fluorescence
CCGGCAGACTCGTTGTATTAATAGCTAAGATTACTATATCGACG	0.374 log2 normalized fluorescence
CCGGCTGACACGTGCAGTTAATAGCTAAGATTACTATATCGACG	0.746 log2 normalized fluorescence
CCGGCTGACACGCGGTATTAATAGCTAAGATTACTATATCGACG	0.487 log2 normalized fluorescence
CCGGCAGACACGTGGTGTTAATAGCTAAGATTACTATATCGACG	0.826 log2 normalized fluorescence
CCGGCTGACACGCGAGATTAATAGCTAAGATTACTATATCGACG	0.438 log2 normalized fluorescence
CCGGCGGGCACGTGGGATTAATAGCTAAGATTACTATATCGACG	0.986 log2 normalized fluorescence
CCGGCTGAGTTGTGGTATTAATAGCTAAGATTACTATATCGACG	0.0821 log2 normalized fluorescence
CCGGCAGACACGTGATATTAATAGCTAAGATTACTATATCGACG	0.851 log2 normalized fluorescence
